FBPA coupling cs: inhibits coupling enzyme system, counter-screen for aldolase hits; AID 2472; coupling enzyme system counterscreen, AmpLite Red fluorescence; activity change, negative = inhibition, % at 58.2 µM, hits read low; actives 0.67% (n = 290,000); in the data active = activity change below about -30%
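Fluorescence at 525 nm excitation and 598 nm emission measured inhibition of the coupled detection system without aldolase. Compounds (at 57.5 uM final) were preincubated 10 min at room temperature with coupling enzyme reagent before a 20 min substrate/AmpLite Red step.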
RORgamma inh: inhibitors of mouse ROR gamma transcriptional activity. actives 5.4% (n = 310,000). Drosophila S2 Gal4-RORgamma UAS-luciferase reporter, 20 h. Potency, µM (doses to about 53.6 µM), usual class: inhibitors. P51450; note: nearly all actives have a fitted effect of over 60% in size
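Schneider cells (Drosophila), stable Gal4 DBD–ROR gamma + UAS-luc; 1 hr cmpd preincubation; Cu2+ induction 700 uM final; 20 hr ambient; luminescence.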
VP16 counter: inhibits Gal4-VP16 luciferase reporter, ROR gamma counter-screen; Drosophila S2 Gal4-VP16 UAS-luciferase, luminescence, 20 h; Potency, µM (doses to about 53.6 µM), actives largely listed as inhibitors; actives 3.5% (n = 310,000); AID 2546;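 note: Gal4-VP16 expression switched on by copper sulfate through the metallothionein promoter; nearly all actives have a fitted effect of over 50% in size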
TSHR antagonist: human thyrotropin receptor antagonism; TSHR-expressing cells, TSH-stimulated cAMP HTRF, 2 h; active compounds read low; activity change, negative = inhibition, % at 11.5 µM; actives 0.2% (n = 330,000); AID 504810;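 active = activity change below a set negative limit, meaning inhibition stronger than a set level, cut at about -70% in these data; inconclusive = activity change between two set negative limits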
Target sequence (P16473 whole entry, looked up): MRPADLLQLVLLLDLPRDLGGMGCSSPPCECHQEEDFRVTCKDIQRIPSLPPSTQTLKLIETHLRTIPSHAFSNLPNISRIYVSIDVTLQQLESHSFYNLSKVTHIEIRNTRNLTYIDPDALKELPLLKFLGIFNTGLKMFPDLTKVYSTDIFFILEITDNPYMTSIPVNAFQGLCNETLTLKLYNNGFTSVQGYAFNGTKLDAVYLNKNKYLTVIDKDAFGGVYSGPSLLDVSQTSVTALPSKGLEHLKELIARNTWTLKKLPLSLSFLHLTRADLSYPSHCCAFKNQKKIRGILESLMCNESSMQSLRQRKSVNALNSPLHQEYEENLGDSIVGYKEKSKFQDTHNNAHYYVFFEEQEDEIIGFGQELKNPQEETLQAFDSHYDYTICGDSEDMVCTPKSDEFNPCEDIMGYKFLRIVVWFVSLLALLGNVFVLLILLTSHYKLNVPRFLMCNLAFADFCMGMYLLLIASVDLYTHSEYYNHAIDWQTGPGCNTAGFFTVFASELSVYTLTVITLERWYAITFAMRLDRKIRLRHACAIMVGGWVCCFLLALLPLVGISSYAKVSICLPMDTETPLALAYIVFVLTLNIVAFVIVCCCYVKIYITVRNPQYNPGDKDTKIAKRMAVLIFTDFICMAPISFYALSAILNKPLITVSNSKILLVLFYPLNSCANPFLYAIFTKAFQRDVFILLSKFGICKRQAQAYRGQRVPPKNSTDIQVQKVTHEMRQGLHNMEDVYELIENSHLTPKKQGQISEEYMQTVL
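TSHR-expressing cells, 200/well, pre-treated with compound, then stimulated with EC80 TSH (4nM final) for 2 hours at 37 deg C. cAMP measured by competitive HTRF: anti-cAMP cryptate antibody in lysis buffer plus cAMP-d2, read after 30 minutes at room temperature.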
ELG1 DNA repair: inhibitors of ELG1-dependent DNA repair in HEK293T cells; HEK293T ELG1-luciferase reporter, luminescence, 16 h; DNA damage induced by 5-fluorouridine; Potency, µM (series often up to 46.1 µM), actives largely listed as inhibitors; actives 2.3% (n = 330,000); AID 504467; note: nearly all actives have a fitted effect of over 55% in size
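Quantitative HTS, concentration-response format. 2,000 cells/well co-treated with 5-fluorouridine and compound, 16 hr in 5% CO2 at 37 °C; ONE-Glo luminescence read after 30 min.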
Of the large screens only hits and unclear results are named; the others gave an inactive call. A selection: hits, their analogues and other compounds. The true share with any hit is near 8%. Unless noted, calls come from the whole dose curve; as a rule, active = well fitted curve in the direction sought with a large enough effect; inconclusive = small, poorly fitted or top-dose-only effect, or another doubt; inactive = no such curve, though single readings can be large; an effect the other way counts as inactive or inconclusive.

Cc1cc(=O)oc2c(C)c3occc3cc12	none
Cc1cccc(OCC(=O)NCC(=O)N/N=C/c2cc(Br)ccc2OCc2ccccc2)c1	RORgamma inh inconclusive, ELG1 DNA repair 25.9µM
O=C(CCc1ccc(S(=O)(=O)N2CCOCC2)cc1)Nc1c(F)cccc1F	none (no result: FBPA coupling cs, RORgamma inh, VP16 counter, TSHR antagonist)
Cc1[nH]nc2c1-c1nc3ccccc3nc1C(C)(C)C2	RORgamma inh 4µM, VP16 counter 3.2µM, ELG1 DNA repair 9.2µM
CC12CCC(C(=O)N(CSC(=S)N/N=C\c3ccccc3Cl)C1=O)C2(C)C (stereo unspecified)	RORgamma inh inconclusive
COc1cc(OC)cc(C(=O)Nc2ccc(Nc3ccccc3)cc2)c1	ELG1 DNA repair inconclusive
COc1cc(C(=O)N/N=C/c2sccc2C)cc(OC)c1OC	RORgamma inh 20µM, VP16 counter inconclusive
COc1ccc(OC)c(NC(=O)C2CCN(Cc3cnn(-c4ccccc4)c3-n3cccc3)CC2)c1	ELG1 DNA repair 23.1µM
COc1ccc(S(=O)(=O)c2ccc(OC)cc2)cc1	none
Cc1cnc(CNc2ncncc2-c2cccnc2)cn1	none (no result: TSHR antagonist, ELG1 DNA repair)
CCCN(CC1CC1)C(=O)COC(=O)c1oc2c(F)cccc2c1C	none (no result: FBPA coupling cs, RORgamma inh, VP16 counter)
Cc1cc(Nc2ccccc2)nc(NCc2ccccc2)n1	RORgamma inh 2.82µM, VP16 counter 11.2µM, ELG1 DNA repair 4.61µM
OC(CNCCc1ccc(C(F)(F)F)cc1)COc1cccc2ccccc12 (stereo unspecified)	RORgamma inh inconclusive, VP16 counter 13µM
C=CC[C@@H](CC(=O)NCCO)C(=O)N[C@H](COC(=O)[C@H](CC=C)CC(=O)OC(C)(C)C)Cc1c[nH]c2ccccc12	none (no result: FBPA coupling cs, RORgamma inh, VP16 counter)
CN(c1ccccc1)S(=O)(=O)c1cccc(NC(=O)C2=NNC(=O)CC2)c1	ELG1 DNA repair 16.4µM (no result: FBPA coupling cs, RORgamma inh, VP16 counter)
Cc1noc(C)c1-c1ccc2ncnc(NC3CC3)c2c1	none (no result: TSHR antagonist, ELG1 DNA repair)
C#CCCCO/N=C1/C[C@@H](O)[C@@H](O)[C@@H]2[C@@H]3C(=O)N(Cc4ccc5c(c4)OCO5)C(=O)[C@H]3CC[C@H]12	none (no result: TSHR antagonist, ELG1 DNA repair)
CCOc1ccc(NC(=S)Nc2cc(-c3ccccc3)[nH]n2)cc1	RORgamma inh 1.78µM, VP16 counter 3.55µM, ELG1 DNA repair inconclusive
CCN(CC)C(=O)Cn1cnc2sc(C(=O)N3CCN(Cc4ccc5c(c4)OCO5)CC3)c(C)c2c1=O	ELG1 DNA repair 8.2µM
CCOC(=O)N1CCN(C(=O)CNC(=O)c2ccc(Br)cc2)CC1	none (no result: FBPA coupling cs)
COC(=O)c1c(N)sc(C(=O)N2CCOCC2)c1C	none
Cn1cccc1Cc1nnc(SCC(=O)Nc2nccs2)n1CCc1ccccc1	RORgamma inh 17.8µM, VP16 counter inconclusive, ELG1 DNA repair inconclusive
Cn1c(-c2cnn(-c3ccccc3)c2N)n[nH]c1=S	ELG1 DNA repair inconclusive
Nc1ccc(N2CCCCC2)c2nonc12	FBPA coupling cs -53
COc1ccc(C(=O)N2CCC[C@@]3(CCN(c4ccccc4)C3)C2)cc1	none (no result: TSHR antagonist, ELG1 DNA repair)
CN(C)c1ccc(C(=O)c2ccccc2)cc1	ELG1 DNA repair inconclusive
Oc1c(CN2CCOCC2)cc(COCc2ccccc2)c2cccnc12	RORgamma inh 0.794µM, VP16 counter 0.0891µM, ELG1 DNA repair inconclusive
C[C@@H](NC(=O)[C@@H]1Cc2ccccc2CN1)C(=O)NC1CCCCC1	TSHR antagonist -134 (no result: FBPA coupling cs)
COc1cc(NC(=S)NC(=O)c2cc(C)cc(C)c2)ccc1NC(=O)c1cccs1	RORgamma inh 2µM, VP16 counter 1.8µM, ELG1 DNA repair inconclusive
CCOc1ccc(S(=O)(=O)Nc2cnc3ccccc3c2)cc1	RORgamma inh inconclusive, VP16 counter 6.3µM
COc1ccc(-n2cnnc2SCC(=O)NC2CCCCC2)cc1	none (no result: FBPA coupling cs, RORgamma inh, VP16 counter)
O=C1[C@H]2[C@H]3[C@H](O)[C@H](O)C/C(=N/OCc4ccccc4)[C@@H]3CC[C@@H]2C(=O)N1C1CCCCC1	none (no result: TSHR antagonist, ELG1 DNA repair)
Cc1ccc(NC(=S)NCCN(C2CCCCC2)C2CCCC2)cc1C	RORgamma inh 5µM, ELG1 DNA repair inconclusive
CN(C)S(=O)(=O)c1cccc(NC(=O)c2cnccn2)c1	none
Cc1ccc(CN2CC(C(=O)N3CCN(S(=O)(=O)c4cc(C)ccc4C)CC3)CC2=O)cc1 (stereo unspecified)	none (no result: FBPA coupling cs, RORgamma inh, VP16 counter)
Cc1ccc2[nH]c(=O)c(NC(N)=S)nc2c1	RORgamma inh 11µM, VP16 counter inconclusive
CC(NC(=S)NC1CCCCC1)C(c1cccs1)N1CCOCC1 (stereo unspecified)	RORgamma inh 8.9µM, VP16 counter inconclusive
CCn1c(C)c(C)c2cc(C(=O)NCCN3CCCCCC3)ccc21	none
O=[N+]([O-])c1cccc(-c2c[n+]3c(n2-c2ccccc2)SCC3)c1	ELG1 DNA repair inconclusive
O=[N+]([O-])c1ccc(O)c(/C=N/n2c(-c3ccccc3)n[nH]c2=S)c1	RORgamma inh inconclusive, VP16 counter inconclusive
Cc1cc(C(=O)N/N=C/c2cc(Br)ccc2OC(=O)c2ccc(Br)cc2)n[nH]1	RORgamma inh 8.9µM, VP16 counter 7.1µM
